Screening results: PubChem, National Center for Advancing Translational Sciences (NCATS)
DRD3 antagonist – antagonists of human D3 dopamine receptor; P35462; D3R cells, DiscoveRx beta-arrestin luminescence, antagonist mode; stronger effect = lower value; max response, negative = inhibition, %; 360,000 tested, 2.5% active; in the data active = max response below about -50%; inconclusive = no clear call, values can overlap the other calls; also: % is scaled to controls: 0 for no effect and ±100 for the full control effect
Target sequence (P35462 whole entry, looked up): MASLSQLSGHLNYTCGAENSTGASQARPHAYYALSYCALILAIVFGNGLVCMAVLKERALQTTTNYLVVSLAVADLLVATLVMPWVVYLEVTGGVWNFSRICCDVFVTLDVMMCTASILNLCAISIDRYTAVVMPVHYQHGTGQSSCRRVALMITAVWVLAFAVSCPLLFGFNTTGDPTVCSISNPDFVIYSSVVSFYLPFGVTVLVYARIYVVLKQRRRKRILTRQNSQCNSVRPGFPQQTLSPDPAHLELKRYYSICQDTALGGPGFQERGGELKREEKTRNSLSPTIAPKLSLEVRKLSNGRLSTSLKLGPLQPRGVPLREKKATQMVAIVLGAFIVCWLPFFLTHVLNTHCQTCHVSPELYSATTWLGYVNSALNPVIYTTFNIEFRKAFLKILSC
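Cells plated overnight at 1500 cells/well, then exposed to library compounds with dopamine controls for 90 minutes at 37 degrees C. DiscoveRx reagent added for 30–60 minutes at room temperature; luminescence read, quantitative HTS format.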
D3 ag – D3 dopamine receptor (human) agonism; max activation, %; D3R DiscoveRx beta-arrestin cells, luminescence, 90 min; 410,000 tested, 0.58% active; in the data active = max activation above about 30%; also: 0% is about no effect
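Agonist-mode cell screen: cells plated at 1500/well and incubated overnight at 37 °C, then exposed to library compounds for 90 min at 37 °C. Detection reagent was added for 30–60 min at room temperature, and luminescence was read.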
B2AR arrestin – agonists driving beta-arrestin recruitment to human beta2-adrenergic receptor. 330,000 tested, 0.02% active. Potency, µM (titrated, usually from 46.1 µM), inactives show at the highest dose activation, hits mostly activators. beta-arrestin recruitment to beta2AR, cell-based reporter. P07550. AID 492947;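 also: potency is read from the fitted curve at half-maximal effect; 0% = DMSO controls and full agonism = EC100 isoproterenol or metaproterenol; nearly all actives have a fitted effect of over 65% in size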
RGS4 inhibitor – inhibitors of human regulator of G protein signaling 4 | Transcreener GDP fluorescence polarization, RGS4-accelerated GTP hydrolysis | 390,000 tested, 0.039% active | Potency, µM (top dose mostly 114 µM), for the others: top-dose activity change, negative = inhibition, hits mostly inhibitors | P49798; also: potency is read from the fitted curve at half-maximal effect; % is scaled to controls: 0 for no effect and ±100 for the full control effect; nearly all actives have a fitted effect of over 75% in size
Target sequence (P49798 whole entry, looked up): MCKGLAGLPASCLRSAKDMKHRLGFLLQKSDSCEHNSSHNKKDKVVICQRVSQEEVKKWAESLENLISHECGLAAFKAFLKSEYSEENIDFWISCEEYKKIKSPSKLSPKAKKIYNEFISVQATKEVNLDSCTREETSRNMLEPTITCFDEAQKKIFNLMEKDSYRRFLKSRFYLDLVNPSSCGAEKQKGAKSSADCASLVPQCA
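MLSMR compounds (23 nl, pin-transferred) preincubated 10 min at room temperature with a 500nM (2x) first reagent, then RGS4 at 900nM (2x) plus Transcreener GDP mix added; fluorescence polarization (620/688 nm) read before and after 90 min at 30 °C.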
BRCA1 expr act – activators of BRCA1 expression. MCF7-BRCA1-FFLuc reporter, luminescence, 48 h; response scale: scaled: vehicle 0%, 10 µM genistein 100%. Potency, µM (doses to about 46.1 µM), for inactives: top-dose activation, actives largely listed as activators. 380,000 tested, 1.1% active. AID 624202; also: potency is read from the fitted curve at half-maximal effect; nearly all actives have a fitted effect of over 80% in size
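First, MCF7-BRCA1-FFLuc cells (2000/well) attach for 2 h; next, compounds are pin-added and incubated 48 h at 37 °C; finally, luciferase reagent is added and luminescence read after 15 min.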
PTHR1 agonist – PTHR1 (human) receptor agonism. AID 743266. 410,000 tested, 0.075% active. Potency, µM (doses to about 115 µM), for inactives: at the top dose activation, usual class: activators. Q03431. HEK293 GP2 PTHR1 cells, GloSensor cAMP luminescence, 1 h; also: potency is read from the fitted curve at half-maximal effect; nearly all actives have a fitted effect of over 55% in size
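HEK-293-derived GP2 cells expressing PTHR1 and a GloSensor cAMP reporter, 3,000/well, plated overnight, given luciferin plus IBMX (each 0.5 mM as added) for 1 h at 37 °C, then compound for 1 h at 37 °C. Luminescence was read after 15 min at room temperature.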
An asterisk follows results filed as active; i = inactive; ? = inconclusive; · = not tested or not shown; [ ] = remark or other dose. Rows were chosen to be rich in hits. Some 3.7% of all compounds tested hit in one or more screens of this group. Unless noted, calls follow the shape of the dose curve; as a rule, active = well fitted curve in the direction sought with a large enough effect; inconclusive = small, poorly fitted or top-dose-only effect, or another doubt; inactive = no such curve, though single readings can be large; an effect the other way counts as inactive or inconclusive.

SMILES | DRD3 antagonist | D3 ag | B2AR arrestin | RGS4 inhibitor | BRCA1 expr act | PTHR1 agonist
CCOc1ccc(-c2nc(CSCC(=O)NCc3ccc(Cl)cc3)c(C)o2)cc1 | · | 32* | · | -8% | · | -17%
CC(=O)Nc1nc(C)nc(-c2ccccc2OC(C)=O)n1 | 18 | 31* | 0% | -45% | -39% | 22%[57.5 µM]
COc1ccc(NC(=O)c2cccc(Oc3ccccc3)c2)cn1 | 9 | 6 | 0% | -11% | -3% | -20%
CCC(=O)NC1CC2CCCC(C1)N2Cc1ccc(C)cc1 (stereo not given) | -108* | -20 | 0% | -9% | 11% | i
CC(C)NC(=O)c1ccc(-c2ccccc2C(F)(F)F)o1 | -8 | -8 | 0% | 18% | 11µM* | -16%[57.5 µM]
COc1ccc(CCn2c(SCC(=O)Nc3cc(C)on3)nc3ccccc3c2=O)cc1OC | 4 | 1 | 0% | 18% | 1% | i
CC(/C=C/c1ccccc1F)=N\NC(=O)c1ccc(Cl)cc1 | -27 | -11 | 0% | ? | 3% | -12%
CN(Cc1ccccc1)C(=O)c1[nH]cnc1C(=O)NCc1ccc(CNC(=O)OC(C)(C)C)cc1 | 78 | 70* | 0% | 1% | -24% | -56%
O=C(Cc1cccs1)N1CCN(c2cccc(Cl)c2)CC1 | 39 | -4 | 0% | -15% | 1% | -10%
O=C(C=P(c1ccccc1)(c1ccccc1)c1ccccc1)c1ccccc1-c1ccccc1C(=O)C=P(c1ccccc1)(c1ccccc1)c1ccccc1 | -89* | -3 | · | -44% | -87% | -5%
C/C(=N\Nc1nccnc1Cl)c1ccc(F)cc1 | -3 | -5 | 0% | 8% | 8.9µM* | i
CCN(CC)S(=O)(=O)c1ccc2c(c1)N(CC(=O)Nc1cccc(C(C)=O)c1)C(=O)CO2 | · | -10 | · | -9% | · | i
C[C@@H]([C@H](O)c1ccc(O)cc1)N1CCC(Cc2ccccc2)CC1 | · | · | · | i | · | ·
Cc1ccc(C)c(NC(=O)c2ccc(S(=O)(=O)N(C)CC3CCCO3)cc2)c1 (stereo not given) | ? | -13 | · | 1% | -1% | -23%
COc1ccc(NC(=O)c2cc3c(-c4ccccc4F)nn(C)c3s2)c(OC)c1 | · | 41* | · | -7% | · | -14%
O=c1cc(-c2ccco2)oc2ccc(Cl)cc12 | 0 | 2 | 0% | -8% | 68% | i
O=C(Nc1ccc(Oc2cccnc2)cc1)c1ccccc1Cl | -22 | -8 | 0% | 8% | 87% | -11%
O=[N+]([O-])c1ccccc1S(=O)(=O)N(CC(O)CN1CCCCC1)c1ccccc1 (stereo not given) | -18 | -23 | 0% | 7% | -10% | i
CC(/C=C/c1ccccc1)=N/NC(=O)c1cccc(Br)c1 | -53* | -7 | -1% | -53% | -23% | i
Cc1nn(-c2ccc(C(=O)N3CCN(S(=O)(=O)c4ccccc4C(F)(F)F)CC3)cc2)c(C)c1Cl | 2 | 112* | 4% | 3% | -15% | -90%
O=C(Nc1ccc(NC(=O)c2cccs2)cc1)c1ccccc1 | -9 | 10 | 0% | -42% | 28% | i
CCOC(=O)c1c(-c2cccs2)csc1NC(=O)CN(CC)CC | 4 | -2 | 0% | 23% | -32%[1.84 µM] | -21%
Cn1c(C=O)c(C#Cc2ccccc2)c2ccccc21 | 66 | 39* | -1% | -16% | -59% | i
Cc1csc(NC(=O)c2sc3nc(-c4cccs4)ccc3c2N)n1 | 51 | 39* | 0% | -12% | 2% | -18%[57.5 µM]
Fc1ccccc1CSc1nnc(-c2ccccc2)o1 | 26 | 7 | 0% | -34% | 4µM* | -13%[57.5 µM]
SMILES | DRD3 antagonist | D3 ag | B2AR arrestin | RGS4 inhibitor | BRCA1 expr act | PTHR1 agonist
CCN(CC)S(=O)(=O)c1cc(NC(=O)CSc2nnc(N)s2)ccc1C | -19 | 0 | 0% | -10% | -13% | -9%
CC(=O)NC(c1ccc(C)cc1)c1cc(Cl)c2cccnc2c1O (stereo not given) | -79* | -15 | -1% | 12% | -67% | -7%
COc1ccccc1C(=O)N1CCC(C(=O)c2ccc(F)cc2)CC1 | -70* | -33 | 0% | 11% | -23% | i
COC(=O)c1cc(NC(=O)Cc2ccccc2[N+](=O)[O-])cc(C(=O)OC)c1 | 20 | -1 | 0% | -9% | -26% | i
CCN1C(=NCc2cc(OC)c(OC)c(OC)c2)N[C@@H](c2ccccc2)C(C(=O)OC)=C1C | ? | 11 | -1% | ? | -7% | i
CCOC(=O)Cc1ccc(NC(=O)N2CCSc3ccccc32)cc1 | · | -3 | · | 12% | · | i
COc1ccc(C)cc1NC(=O)c1ccc(CN2CCN(c3ccccc3)CC2)cc1 | ? | 20 | 0% | 7% | -50% | i
C=CCc1ccc(OCC(O)CN2CCc3ccccc3C2)c(OC)c1 (stereo not given) | -100* | -18 | 2% | 8% | 4% | ?
Cc1cccc(CN2CCN(C3CN(Cc4cn(Cc5ccc(Cl)cc5)nn4)S(=O)(=O)C3)CC2)c1 (stereo not given) | -21 | -4 | · | · | -11% | -60%
CC1O[C@@H](OCC2O[C@@H](Oc3cc(O)c4c(c3)OC(c3ccc(O)cc3)CC4=O)[C@H](O)[C@@H](O)[C@@H]2O)[C@H](O)[C@H](O)[C@H]1O (stereo not given in full) | -58* | -24 | -1% | -3% | 10% | -15%
Cc1ccc(/C=N/NC(=O)c2ccccn2)o1 | 6 | 4 | -1% | -2% | 11µM* | i
COc1cc(NC(=O)NCCc2c(C)nn(C)c2C)cc(OC)c1OC | · | 6 | · | 5% | 0% | -13%
COc1ccc(-c2oc3ccc(-c4ccc5c(c4)OCO5)cc3c2C#CC2(O)CCCCC2)cc1 | 25 | 14 | · | 35% | -23% | 22%
COC(=O)[C@H](CC(C)C)NC(=O)Cn1cnc(C(=O)Nc2ccc(C)c(C)c2)n1 | 13 | 5 | 0% | -4% | 11µM* | -43%
COc1ccc(OC)c(NS(=O)(=O)c2cc3c(cc2Cl)N(C(C)=O)CCO3)c1 | · | -20 | · | 13% | 3% | -53%
O=C1OC(c2ccccc2)=C/C1=C/N1CCCCC1 | ? | -32 | 5% | -41% | 4µM* | -15%[57.5 µM]
N#C/C(=C\c1cccs1)C(=O)Nc1nccs1 | -8 | -1 | 0% | ? | 14µM* | -32%
O=C(Cc1coc2cc(O)ccc12)N1CCN(S(=O)(=O)c2ccc(Br)cc2)CC1 | -21 | -5 | · | 2% | -32% | -32%
C=CCOc1cccc(C2C(C(=O)c3ccc(C)o3)=C(O)C(=O)N2CCN(C)C)c1 (stereo not given) | -64* | -7 | 0% | -41% | -3% | i
Cc1cc(N/N=C/c2ccc3c(c2)OCO3)nc2ccccc12 | -5 | -13 | 0% | -3% | 13µM* | i
